FLuc inh: qHTS Assay for Inhibitors of Firefly Luciferase; Luciferin 4-monooxygenase (Photinus pyralis), P08659; purified firefly luciferase, luminescence, 8 min; Potency, µM (series often up to 57.1 µM), without a hit: at the top dose activity change, negative = inhibition, hits mostly inhibitors; 2.2% of 72,000 active; note: nearly all actives have a fitted effect of over 40% in size
Target sequence (P08659 whole entry, looked up): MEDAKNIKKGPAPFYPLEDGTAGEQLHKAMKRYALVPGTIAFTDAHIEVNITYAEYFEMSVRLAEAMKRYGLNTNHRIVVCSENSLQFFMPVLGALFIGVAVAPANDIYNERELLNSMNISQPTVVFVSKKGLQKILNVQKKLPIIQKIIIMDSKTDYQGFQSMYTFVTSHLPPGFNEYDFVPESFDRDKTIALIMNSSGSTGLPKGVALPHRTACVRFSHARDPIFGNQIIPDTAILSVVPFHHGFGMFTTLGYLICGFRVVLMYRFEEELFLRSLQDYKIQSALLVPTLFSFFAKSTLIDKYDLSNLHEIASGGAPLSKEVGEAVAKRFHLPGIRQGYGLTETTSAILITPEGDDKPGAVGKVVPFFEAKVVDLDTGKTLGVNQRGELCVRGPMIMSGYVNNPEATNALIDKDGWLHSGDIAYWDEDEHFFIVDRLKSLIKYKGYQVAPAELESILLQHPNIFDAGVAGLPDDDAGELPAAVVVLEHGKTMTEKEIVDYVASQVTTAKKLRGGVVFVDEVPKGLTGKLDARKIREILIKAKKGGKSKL
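Inhibition of light generation by firefly luciferase from ATP and luciferin was profiled with concentration-response curves per sample, ATP held at 10 uM within the enzyme's linear range. Plates were read by luminescence after an 8-minute ambient incubation.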
p53ts 32C tox: qHTS Screen for Compounds that Selectively Target Cancer Cells with p53 Mutations: Cytotoxicity of p53ts Cells at the Permissive Temperature | 0.93% of 130,000 active | H1299-p53A138V at 32C, ATP luminescence viability, 24 h | Potency, µM (doses to about 46.1 µM), inactives show at the top dose activity change, negative = cytotoxicity, usual class: cytotoxic;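 note: 0% = DMSO and -100% = full killing by reference compound; nearly all actives have a fitted effect of over 55% in size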
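ATP-content luminescence (ATPlite) read-out after 24 h compound exposure at 32C in H1299-p53A138V cells (600/well). Tested up to 46 uM. Normalized to DMSO (0%) and 100 uM tamoxifen (100% killing); Hill-fit AC50.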
p53ts 39C kill: qHTS Screen for Compounds that Selectively Target Cancer Cells with p53 Mutations: Cytotoxicity of p53ts Cells at the Nonpermissive Temperature; H1299-p53A138V viability at 39C, ATP luminescence, 24 h; Potency, µM (top dose mostly 46.1 µM), inactives show at the top dose activity change, negative = cell killing, hits mostly cytotoxic; 1.5% of 130,000 active; note: nearly all actives have a fitted effect of over 55% in size
Active calls of the source: *; ? = inconclusive; . = no result shown; [ ] = another dose, or the depositor's remark. In the library only some 2.6% were active in any assay of this set; here they are far more common. Calls come from the whole dose curve; as a rule, active = well fitted curve in the direction sought with a large enough effect; inconclusive = small, poorly fitted or top-dose-only effect, or another doubt; inactive = no such curve, though single readings can be large; an effect the other way counts as inactive or inconclusive. Unless noted, % is set by controls: 0 for no effect and ±100 for the full control effect; potency is the fitted concentration of half-maximal effect.

SMILES	FLuc inh	p53ts 32C tox	p53ts 39C kill
Cc1nc2ccc3nc(NC(=O)c4ccc5c(c4)OCCO5)sc3c2s1	-4%	-2%	3%
CC1=C(C(=O)Nc2ccccc2)C(c2cccnc2)n2nc(SCc3ccccc3F)nc2N1 (centres undefined)	.	-2%	13%
O=c1oc(-c2cccs2)nc2sc3c(c12)CCCCC3	?	13µM*	10µM*
CCOc1ncccc1C(=O)OCC(=O)c1cc(C)n(Cc2ccco2)c1C	13µM*	13µM*	-18%
COC(=O)c1ccc2c(=O)n(CCCCCC(=O)N3CCN(c4cccc(C)c4C)CC3)c(=O)[nH]c2c1	.	4%	-8%
COc1ccc(N2Cc3cccc(C(=O)Nc4ccc(C(C)C)cc4)c3C2=O)cc1	.	5µM*	4µM*
CC(C)c1ccc(/C=C2\C=C(c3ccc4ccccc4c3)OC2=O)cc1	2%[11.4 µM]	-5%[9.22 µM]	0%[9.22 µM]
COc1ccc(OCCn2nnc3sc4c(c3c2=O)CCCC4)cc1	.	-1%	-25%
O=C(Nc1ccncc1)c1ccc2c(c1)OCCO2	?	?	-24%
CCN(CC)CCCNC(=O)c1nn(C)c2c1CSc1ccccc1-2	.	?	20µM*
CCC(Sc1ncc(S(=O)(=O)c2ccc(C)cc2)c(=O)[nH]1)C(=O)Nc1cc(C)ccc1C (centres undefined)	.	15%	-23%
O=c1/c(=C\c2cccnc2)sc2nc3ccccc3n12	-10%	-7%	5%
CCOC(=O)COc1ccc(-c2nnc(-c3ccccc3)o2)cc1	-10%	10µM*	?
CCOc1ccc(C(=O)Nc2ccc(-c3nc4cc(C)ccc4o3)cc2)cc1	.	-7%	-23%
CCn1cc(/C=C(\NC(=O)c2ccc(OC)c(OC)c2)C(=O)NCCCn2ccnc2)c2ccccc21	.	1%	11%
CCOc1ccc(C(=O)Nc2ccc3oc(-c4ccc(Br)cc4)nc3c2)cc1	.	2%	29%
CCSc1ncc(Cl)c(C(=O)Nc2ccc(S(=O)(=O)N(C)c3ccccc3)cc2)n1	.	6%	-13%
Cc1cccc(C)c1NC(=O)CSc1ncc2c(n1)-c1ccc(Cl)cc1N(Cc1ccccc1)S2(=O)=O	.	7%	?
CC(=O)[C@H]1CC[C@@H]2[C@]1(C)CC=C1[C@]23C=C[C@]2(C[C@H](O)CC[C@@]12C)[C@H](C(=O)O)[C@@H]3C(=O)O	4%[11.4 µM]	4%[9.22 µM]	4%[9.22 µM]
Cc1ccc(/C=C/C(=O)c2ccc(C)cc2)cc1	.	2%	11%
O=C(COc1ncnc2ccccc12)c1ccc2c(c1)OCCO2	13µM*	?	?
CCN(C(=O)C1CCCN(S(=O)(=O)c2c(C)noc2/C=C/N(C)C)C1)c1cccc(C)c1 (centres undefined)	.	17%	7%
O=C(Nc1ccc(N2CCCC2)c(Cl)c1)c1ccco1	5µM*	10µM*	7.9µM*
COc1cc(C2CC(=O)Nc3c2c(=O)n(C)c(=O)n3C)cc(OC)c1OC (centres undefined)	.	9%	10%
CC[C@H]1CN(C)[C@H]2Cc3c([nH]c4ccccc34)C(=O)C[C@H]1[C@H]2C(=O)OC	1%[11.4 µM]	-3%[9.22 µM]	-4%[9.22 µM]
SMILES	FLuc inh	p53ts 32C tox	p53ts 39C kill
CCCCN(C)CC(O)Cn1cc(/C=C/C(=O)c2ccc(OC)c(OC)c2)c2ccccc21 (centres undefined)	.	20µM*	16µM*
COc1cc2ccccc2cc1C(=O)Nc1ccc2oc(-c3ccc(Cl)cc3)nc2c1	.	-14%	7.9µM*
COc1cccc(NC(=O)c2oc3ccccc3c2NC(=O)C(C)(C)C)c1	0%	5%	2%
O=C(Cn1cnc2ccccc2c1=O)NCCC(=O)Nc1ccc2c(c1)OCCO2	2%	8%	3%
CCCN(CCC)CC(O)Cn1cc(/C=C/C(=O)c2ccc(OC)cc2)c2ccccc21 (centres undefined)	.	?	10µM*
COc1ccc(C2=CC(c3ccc(F)cc3)n3ncc(C(=O)Nc4ccc(C)cc4)c3N2)cc1 (centres undefined)	.	25%	1%
O=C(CCCN=C1NS(=O)(=O)c2ccccc21)OCC(=O)N1CCc2ccccc21	32µM*	9%	-7%
O=C(CSc1nc2ccsc2c(=O)n1Cc1ccccc1Cl)NCc1ccc(Cl)cc1	.	1%	-5%
CCN(CC)CCn1c(=N)n(CCOc2ccccc2Cl)c2ccccc21	.	?	10µM*
Cc1cc(NC(=O)CCC2CCCCC2)no1	.	-13%	-10%
CCOC(=O)c1cnc2c(-c3ccccc3)c(C)nn2c1N	1%	8%	-7%
COc1ccccc1CNC(=O)c1cccn1-c1nnc(N2CCCC2)s1	.	-3%	-1%
Cc1nc2scc(-c3cccs3)c2c(=O)o1	-1%	3%	-3%
CCCCN(C)CCCNC(=O)Cn1ncc2c3ccccc3n(Cc3cc(C)ccc3C)c2c1=O	.	-6%	2.5µM*
Cn1cc(C(=O)c2ccccc2)cc1-c1nc2ccccc2n1C	-1%	3%	-7%
O=C(Nc1ccc(N2CCOCC2)cc1)c1cnsn1	4µM*	4µM*	5µM*
COc1ccccc1OCC(=O)N(Cc1ccco1)Cc1ccccc1F	.	4%	3%
Cc1cc(C)cc(NC(=O)Cn2cc(S(=O)(=O)NC(C)(C)C)c(S(=O)(=O)NC(C)(C)C)c2)c1	.	3%	-14%
COc1ccc(NC(=O)C2CCC(CNS(=O)(=O)c3ccc4c(c3)C(C)(C)C(=O)N4C)CC2)cc1 (centres undefined)	.	-3%	-14%
N#Cc1nc(-c2ccc(OCc3ccccc3)cc2)oc1NCc1cccnc1	0%	2%	-8%
Cn1c(C(=O)NCCc2ccccc2)cc2sc(Cl)cc21	.	16µM*	13µM*
Cc1c(N=C/C=C/c2ccccc2)cnn1C	16µM*	7%	-2%
O=S(=O)(c1ccc(Cl)cc1)c1nc(-c2cccs2)oc1SCc1ccc(F)cc1	.	12%	?
Cc1ccc2c(=O)cc(C(=O)Nc3nc4ccc(Cl)cc4s3)oc2c1	.	7%	3%
CN(C)CCN(Cc1ccco1)C(=O)c1oc2ccccc2c1NC(=O)c1ccccc1	.	0%	-20%
SMILES	FLuc inh	p53ts 32C tox	p53ts 39C kill
CCOc1ccc(CNc2cc(C)nc3nc(-c4cccc(C)c4)nn23)cc1OC	.	-28%	7.9µM*
CCOc1ccc(-c2cc(C(=O)NCCc3ccc(OC)c(OC)c3)c3c(-c4ccc(F)cc4)[nH]nc3n2)cc1	.	-24%	?
COc1cccc(CSc2nc3cc(C(=O)NC4CCCC4)ccc3c(=O)n2Cc2ccccc2)c1	.	-1%	-7%
Cc1ccc(Cc2cn3cc(-c4ccccc4)nc3s2)cc1	.	?	4µM*
CCCC12CN3CC(CCC)(CN(C1)C3c1ccc(OCc3ccccc3)cc1)C2=O (centres undefined)	.	0%	-5%
CC1CC(C)CN(CCCn2c(=S)[nH]c3ccccc3c2=O)C1 (centres undefined)	1%	-13%	0%
COc1ccc(OC)c(CCNC(=O)Cn2ncc3c([nH]c4ccccc43)c2=O)c1	.	-5%	.
COc1ccc(OC)c(NC(=O)Cn2c(=O)n(Cc3ccco3)c(=O)c3cc(OC)c(OC)cc32)c1	.	0%	-12%

Screening data (PubChem)
